High-throughput results: PubChem, National Center for Advancing Translational Sciences (NCATS)
Shiga toxin inh: inhibitors of Shiga toxin in Vero cells. Vero cells, Shiga toxin protein synthesis inhibition reporter. inhibition, % at 38.7 µM. actives 9.2% (n = 290,000). AID 2315; in the data active means inhibition mostly above about 28%, no sharp cut-off; inactive means mostly below about 43%
Pf growth 96h: P. falciparum growth inhibition at 96 hours; actives 6.9% (n = 320,000); P. falciparum luciferase reporter growth, 96 h; Potency, µM (titrated, usually from 28.7 µM), hits mostly inhibitors
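Compounds incubated with erythrocytes infected by luciferase-expressing P. falciparum (2% hematocrit, 0.05% parasitemia final) for 96 hours, 37 C in 5% CO2. Growth inhibition scored as decreased luciferase luminescence.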
NS1 inh: inhibitors of influenza NS1 protein function; actives 0.4% (n = 270,000); Potency, µM (doses to about 46.1 µM); AID 2326; calls by dose curve; further: actives are rising curves; nearly all actives have a fitted effect of over 50% in size
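A cell-based growth assay was used: compounds that relieve NS1-induced slow growth of budding yeast raise OD600. Assay medium was yeast nitrogen base with ammonium sulphate and -URA supplement, pH 6.0, with 2% galactose.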
Giardia FBPA inh: blocks Giardia fructose-bisphosphate aldolase activity | purified Giardia FBPA | AID 2451 | actives 0.71% (n = 290,000) | Potency, µM (highest dose often 59.6 µM), usual class: inhibitors | A8B2U2; further: nearly all actives have a fitted effect of over 55% in size
Target sequence (A8B2U2 whole entry, looked up): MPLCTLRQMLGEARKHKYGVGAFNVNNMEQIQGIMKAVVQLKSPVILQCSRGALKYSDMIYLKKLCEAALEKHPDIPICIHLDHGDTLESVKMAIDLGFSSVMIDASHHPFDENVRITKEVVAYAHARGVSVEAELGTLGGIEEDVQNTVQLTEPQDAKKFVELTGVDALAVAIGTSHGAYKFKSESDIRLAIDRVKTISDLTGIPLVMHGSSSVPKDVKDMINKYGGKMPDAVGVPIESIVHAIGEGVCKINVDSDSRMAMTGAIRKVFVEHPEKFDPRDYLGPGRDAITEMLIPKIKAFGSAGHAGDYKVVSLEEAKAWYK
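40 nM FBPA preincubated 10 min at RT with compound (up to 57.5 uM final), then substrate plus GAPDH/TPI/NAD/arsenate coupling and diaphorase/resazurin added. Fluorescence read after 20 min at RT, 525/598 nm.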
Pf growth 48h: inhibits P. falciparum growth in the first generation, 48 h; P. falciparum luciferase growth in erythrocytes, 48 h; Potency, µM (highest dose often 28.7 µM), actives largely listed as inhibitors; actives 5.9% (n = 310,000)
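Read-out is firefly luciferase luminescence from an integrated reporter in P. falciparum, so falling signal marks reduced parasite growth. Infected erythrocytes were at 2% hematocrit and 0.1% parasitemia (final) in Albumax-supplemented RPMI 1640.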
CHX counter: affects cycloheximide protein synthesis inhibition readout, counter-screen | cell reporter, cycloheximide protein synthesis inhibition counterscreen | max response, % | actives 12% (n = 300,000); in the data active means max response mostly above about 13%, no sharp cut-off; inactive means mostly below about 14%; further: read at 38.3 µM for the half of the compounds with a filed dose
Large screens that a line does not name were inactive; ! = a repeat was not active. An excerpt weighted towards active compounds, which were near 21% of everything screened. Unless noted, the call rests on the fitted dose curve; in most records, active means well fitted curve in the direction sought with a large enough effect; inconclusive means small, poorly fitted or top-dose-only effect, or another doubt; inactive means no such curve, though single readings can be large; an effect the other way counts as inactive or inconclusive.

C1CSC2(N1)C1CC3CC(C1)CC2C3 (configuration not stated)	Giardia FBPA inh inconclusive
Oc1oc(-c2ccco2)nc1C=Nc1ccccc1	Shiga toxin inh 99, CHX counter 19
COC(=O)CN1C(=O)COc2ccc(S(=O)(=O)N3CCCCCC3)cc21	Pf growth 96h inconclusive
Oc1ccccc1N1CCN(CC(O)COC2CCCc3ccccc32)CC1 (configuration not stated)	Pf growth 96h inconclusive, Giardia FBPA inh inconclusive, Pf growth 48h 9.3µM
S=C(NCc1ccco1)N/N=C/c1ccncc1	none
CN(C)c1nccc(Nc2ccccc2)c1C#N	none
COc1ccccc1C(=O)Nc1ccnn1C1CCN(C(=O)C2CCOC2)CC1 (configuration not stated)	CHX counter 13
COc1ccc(CC(=O)Nc2ccccc2-c2ccccc2)cc1OC	none
COc1ccc(C(=O)C[n+]2ccccc2/C=N/O)cc1	Pf growth 96h inconclusive, CHX counter 19.2
Cc1ccc(NC(=S)NCc2ccccc2)c(C)c1	Pf growth 96h inconclusive, Pf growth 48h inconclusive, CHX counter 10
O=C1C2C3C=CC(C3)C2C(=O)N1c1nc2ccccc2s1 (configuration not stated)	Pf growth 96h 8.3µM
C/C(=N\Nc1nncc2ccccc12)c1ccc(OCC(=O)N(C)C)cc1	Shiga toxin inh 138, CHX counter 44
CC(C)c1nnc(N2C(=O)C(O)=C(C(=O)c3cccs3)C2c2ccccc2)s1 (configuration not stated)	Shiga toxin inh 55.0, Giardia FBPA inh inconclusive, CHX counter 20.8
COc1ccc(-c2noc(CN(C)S(=O)(=O)c3ccccc3)n2)cc1OC	none (no result: Shiga toxin inh, Pf growth 96h, Giardia FBPA inh, Pf growth 48h, CHX counter)
N/C(=N\OC(=O)Cc1ccccc1)c1ccncc1	none
CCOC(=O)C(=O)c1c(-c2ccccc2)nc2ccccn12	none
Cc1ccc(S(=O)(=O)N(Cc2ccc(Cl)cc2)c2ccccc2C(=O)NCc2ccco2)cc1	Shiga toxin inh 44, Pf growth 48h 6.6µM, CHX counter 33
Cn1nc(C(F)(F)F)c(-c2ccc(F)cc2)c1NC(=O)c1cccnc1	Pf growth 96h inconclusive, Pf growth 48h inconclusive
O=C1CC(c2ccc(O)c(O)c2)Oc2cc(O)cc(O)c21 (configuration not stated)	Pf growth 96h inconclusive
O=C(Nc1ccc(Cl)c(Cl)c1)N1CC=CCC1	Shiga toxin inh 86, CHX counter 33
O=C(CNCCc1ccc(Cl)cc1)Nc1ccc(C(=O)N2CCCCC2)cc1	Giardia FBPA inh inconclusive, Pf growth 48h inconclusive
COc1ccc(NC2=NC(=S)N(c3ccccc3C)C23CCCCC3)cc1	none (no result: Pf growth 48h)
Cc1c(C(=O)N(C)Cc2ccc(OC(F)F)cc2)oc2ccccc12	none (no result: Giardia FBPA inh)
C=CC(C1=CC(=O)C(OC)=CC1=O)c1ccccc1 (configuration not stated)	Giardia FBPA inh 19.9µM (no result: Shiga toxin inh, Pf growth 96h, NS1 inh, Pf growth 48h, CHX counter)
O=C(CSc1nc(N2CCCCC2)nc(N2CCCCC2)n1)c1ccccc1	Pf growth 48h inconclusive
COCCCNC(=O)CCc1c(C)c2cc3c(C)coc3cc2oc1=O	Pf growth 96h inconclusive, Pf growth 48h inconclusive
CC(c1nccs1)N(C)C(=O)c1ccc(OC2CCN(CCc3ccccc3)CC2)cc1 (configuration not stated)	Pf growth 48h inconclusive
COC(CN(C)C(=O)c1cn(C)c2ccc(S(=O)(=O)N(C)C3CCCCC3)cc2c1=O)OC	none (no result: Giardia FBPA inh)
CCS(=O)(=O)NCCNc1ccc([N+](=O)[O-])cc1	Pf growth 96h 12µM
CCC(C)[C@H](NC(=O)NCc1ccc(F)cc1)C(=O)O (some centres not stated)	none
O=C(Nc1ccc(Br)cc1)Nc1cnccn1	Shiga toxin inh 53, CHX counter 22
O=C(COC(=O)c1c(F)cccc1Cl)NC(=O)Nc1ccc2c(c1)OCCO2	none (no result: Shiga toxin inh, NS1 inh, Giardia FBPA inh, CHX counter)
O=c1c2[nH]c3cccc(Cl)c3c2ncn1CC1CCCO1 (configuration not stated)	Shiga toxin inh 49.2, CHX counter 22.9
CCc1ccc(N(C(C)=O)c2nc(CCl)cs2)cc1	CHX counter 29
CC(c1nnnn1C1CCCCC1)N(Cc1ccccc1)Cc1cccnc1 (configuration not stated)	Pf growth 48h 10µM
O=S(=O)(O)c1cc(O)c2c(N=Cc3ccccc3O)cc(S(=O)(=O)O)cc2c1	none (no result: Shiga toxin inh, Pf growth 96h, Giardia FBPA inh, Pf growth 48h, CHX counter)
S=C(Nc1cccnc1)Nc1cccc2cnccc12	Giardia FBPA inh inconclusive (no result: NS1 inh)
c1ccc2sc(SCc3ccc(-c4nnco4)cc3)nc2c1	Shiga toxin inh 73, Pf growth 96h inconclusive, CHX counter 38
O=C(NNC(=S)NC(=O)c1ccccc1[N+](=O)[O-])c1ccccc1	Pf growth 48h inconclusive
O=C(NCCN1CCOCC1)c1ccc(Cl)c(S(=O)(=O)N2CCCC2)c1	Pf growth 48h inconclusive
COc1ccccc1N1CC(C(=O)Nc2ccccc2N2CCCC2)CC1=O (configuration not stated)	none (no result: Shiga toxin inh, NS1 inh, Giardia FBPA inh, CHX counter)
O=C(/C=C/c1ccc2c(c1)OCO2)Nc1cccnc1	Shiga toxin inh 90.5, CHX counter 35.6 (no result: NS1 inh)
O=c1[nH]c2ccccc2nc1/C=C/c1ccc(F)cc1	Shiga toxin inh 73.2, NS1 inh inconclusive, CHX counter 37.3
O=[N+]([O-])c1ccc(/C=N/NC(=S)Nc2ccccc2F)o1	CHX counter 34
O=C(Nc1ccc(N2CCOCC2)c(Cl)c1)c1cc(F)c(F)cc1Cl	CHX counter 19 (no result: Pf growth 96h)
Cc1ccc(C)n1-c1cc([N+](=O)[O-])ccc1-n1ccnc1	Pf growth 96h inconclusive, Pf growth 48h 12µM
O=C1C(=O)c2c(C(=O)c3ccccc3)coc2-c2ccccc21	Pf growth 96h inconclusive, Giardia FBPA inh 3.2µM (no result: Pf growth 48h)
C=C(C)CSc1nc2ncccc2[nH]1	none
Cn1c(N)c(C(=O)COC(=O)Cc2ccsc2)c(=O)n(C)c1=O	Pf growth 96h 10µM
C=CCn1c(=S)[nH]c2nc3c(cc2c1=O)CCCC3	Shiga toxin inh 28.9, CHX counter 29.2
